Measured values published in PubChem BioAssay (NCATS).
Values joined by “and” are separate entries in the source; they are usually repeats but may differ in a detail not shown here. Equal entries are not always repeated. Results filed as inconclusive are left out. Active and inactive are the calls of the source. Calls follow the shape of the dose curve; as a rule, active = well fitted curve in the direction sought with a large enough effect; inconclusive = small, poorly fitted or top-dose-only effect, or another doubt; inactive = no such curve, though single readings can be large; an effect the other way counts as inactive or inconclusive.

What was measured:
[1] = molecular target: Cellular tumor antigen p53 (Homo sapiens) (UniProt P04637); experiment: Primary qHTS for small molecule compounds that upregulate eGFP-tagged delta133p53alpha (in N-terminal) cells. (AID 2060322); conditions: NCI-H358 eGFP-delta133p53alpha fluorescence, 24 h; activation: active compounds read high;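 also: cells pre-induced with doxycycline then dosed without doxycycline; series mostly up to about 56 µM; 0% = DMSO vehicle and 100% = reference activator; nearly all actives have a fitted effect of over 75% in size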
Method in brief: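 NCI-H358 cells pre-induced 24 h with 10 ng/ml doxycycline for eGFP-delta133p53alpha, plated dox-free and exposed 24 h at 37C to titrated compounds. Fixed, Hoechst-stained; gated GFP peak intensity by laser scanning cytometry, normalized to DMSO (0%) and 57.5 uM 5-azacytidine (100%).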

[2] = molecular target: Aldehyde dehydrogenase, mitochondrial (Homo sapiens) (UniProt P05091); experiment: qHTS for Inhibitors of the Aldehyde Dehydrogenase Family (ALDH2) Primary screen (AID 2061308);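 also: plate controls were vehicle for no effect and reference inhibitor for full effect; nearly all actives have a fitted effect of over 55% in size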
[3] = molecular target: Retinaldehyde dehydrogenase 3 (Homo sapiens) (UniProt P47895); experiment: qHTS for Inhibitors of the Aldehyde Dehydrogenase Family (ALDH1A3) Primary screen (AID 2061315);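 also: plate controls were DMSO vehicle for no effect and reference inhibitor for full effect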

Chain of Cellular tumor antigen p53 (Homo sapiens) (P04637 whole entry, looked up): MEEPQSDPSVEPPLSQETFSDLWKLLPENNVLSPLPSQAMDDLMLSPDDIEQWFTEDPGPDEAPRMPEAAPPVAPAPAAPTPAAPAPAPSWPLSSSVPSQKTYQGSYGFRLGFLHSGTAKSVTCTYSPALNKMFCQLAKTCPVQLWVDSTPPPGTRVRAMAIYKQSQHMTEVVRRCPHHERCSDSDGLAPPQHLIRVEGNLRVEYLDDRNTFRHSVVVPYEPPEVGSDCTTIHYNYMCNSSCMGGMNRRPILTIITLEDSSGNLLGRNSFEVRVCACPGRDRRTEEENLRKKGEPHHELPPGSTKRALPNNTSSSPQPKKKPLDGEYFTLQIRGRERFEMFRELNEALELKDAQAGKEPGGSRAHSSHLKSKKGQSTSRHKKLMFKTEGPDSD

CC(C)C(NC(=O)c1ccc2ccccc2n1)C(=O)NC(CC(=O)O)C(=O)COc1c(F)cccc1F (centres undefined)
inactive: activation [1] 2.33% | Potency [2] | Potency [3]

CC(C)C(C)C(O)C1CC23CC(=O)C4(O)C(=C2CCC3C1C)C=CC1(O)CC(O)CCC14C (centres undefined)
inactive: activation [1] 15.3% | Potency [2] | Potency [3]

Cc1c(O)cc2c(c1O)COC1(O)CCCOC21 (centres undefined)
inactive: activation [1] -17.6% | Potency [2] | Potency [3]

COC1=CC(=O)O[C@@H](/C=C/c2ccccc2)[C@@H]1O
inactive: activation [1] 9.82% | Potency [2] | Potency [3]

CCC/C=C/C=C/C1CC(O)C2(O)C(=O)OCC12 (centres undefined)
inactive: activation [1] 6.11% | Potency [2] | Potency [3]

CC(C)CC(=O)O[C@@H]1OC=C(CO[C@@H]2O[C@H](CO)[C@@H](O)[C@H](O)[C@H]2O)[C@H]2[C@@H]3O[C@H]3[C@@](O)(CO)[C@@H]12
inactive: activation [1] -3.05% | Potency [2] | Potency [3]

C[C@@H]1O[C@@H](O[C@H]2[C@H](OC(=O)[C@]34CCC(C)(C)C[C@H]3C3=CCC5[C@@]6(C)C[C@H](O)[C@H](O[C@@H]7O[C@H](CO)[C@@H](O)[C@H](O)[C@H]7O)[C@@](C)(CO)C6[C@H](O)C[C@@]5(C)[C@]3(C)CC4)OC[C@H](O)[C@@H]2O)[C@H](O)[C@H](O)[C@H]1O[C@@H]1OC[C@@H](O)[C@H](O[C@@H]2OC[C@](O)(CO)[C@H]2O)[C@H]1O (some centres undefined)
inactive: activation [1] 5.36% | activity change, negative = inhibition [2] 8.31% [at 11.2 µM] | activity change, negative = inhibition [3] 7.08% [at 11.2 µM]

O=C(/C=C/c1ccc(O)cc1)OC[C@H]1O[C@@H](OC(=O)/C=C/c2ccccc2)[C@H](O)[C@@H](O)[C@@H]1O
inactive: activation [1] -1.53% | Potency [2] | Potency [3]

Cc1occc(=O)c1O[C@@H]1O[C@H](CO)[C@@H](O)[C@H](O)[C@H]1O
inactive: activation [1] 11.6% | Potency [2] | Potency [3]

CCc1c(-c2ccccc2)c(-c2ccccc2)nn1-c1ccccc1-c1cccc(OCC(=O)O)c1
inactive: activation [1] 13% | Potency [2] | Potency [3]

CO[C@H]1[C@@H](O)[C@H](O[C@H]2CC[C@@]3(C)C(CCC4C3CC[C@]35COC6(COC(=O)C6)C3CCC45O)C2)O[C@@H](C)[C@@H]1OC1OC(CO)C(OC2OC(CO)C(O)C(O)C2O)C(O)C1O (some centres undefined)
inactive: activation [1] 6.87% | Potency [2] | Potency [3]

COC(=O)/C=C/C12COC(C)(C)C1C(O)C(OC(C)=O)C1(C)C2CCC2(C)C(c3ccoc3)OC(=O)C3OC321 (centres undefined)
inactive: activation [1] 11.5% | Potency [2] | Potency [3]

COc1ccc2c(c1)OC[C@]1(O)c3cc4c(cc3O[C@H]21)OCO4
inactive: activation [1] -2.68% | Potency [2] | Potency [3]

C=CC(C)(C)c1[nH]c2ccccc2c1C[C@@H]1NC(=O)[C@H](Cc2c[nH]c3ccccc23)NC1=O
inactive: activation [1] 6.25% | Potency [2] | Potency [3]

CC1(C)CCC[C@]2(C)C1CC=C(CO)[C@H]2CC/C(=C/CO)CO (some centres undefined)
inactive: activation [1] -15.3% | Potency [2] | Potency [3]

FC(F)(F)c1cc(-c2ncn(/C=C\c3nnco3)n2)cc(C(F)(F)F)c1
inactive: activation [1] 7.67% | Potency [2] | Potency [3]

O=C(OCCOCCO)c1ccccc1Nc1cccc(C(F)(F)F)c1
inactive: activation [1] -13% and -1.67% | Potency [2] | Potency [3]

CC(=O)C=C=C1C(C)(C)CC(O[C@@H]2O[C@H](CO)[C@@H](O)[C@H](O)[C@H]2O)CC1(C)O (some centres undefined)
inactive: activation [1] -1.79% | Potency [2] | Potency [3]

CCN(CCN(C)C)C(=O)CNCc1cc(C(N)=O)ccn1
inactive: activation [1] -3.67% | Potency [2] | Potency [3]

COC(=O)C[C@H]1C(C)(C)[C@H](OC(=O)C(C)C)C2CC3=C4CC(=O)O[C@@H](c5ccoc5)[C@]4(C)CCC3[C@@]1(C)C2=O (some centres undefined)
inactive: activation [1] 11.6% | Potency [2] | Potency [3]

CC(CCC1(O)OC2CC3C4CCC5CC(O[C@@H]6O[C@H](CO)[C@@H](O)[C@H](O)[C@H]6O[C@@H]6O[C@@H](C)[C@H](O)[C@@H](O)[C@H]6O)C(O)CC5(C)C4CCC3(C)C2C1C)CO[C@@H]1O[C@H](CO)[C@@H](O)[C@H](O)[C@H]1O (some centres undefined)
inactive: activation [1] 9.82% | Potency [2] | Potency [3]

COC1CCCC/C(C)=C/C2C=C(C)C(C)C3C(CC(C)C)NC(=O)C23C(=O)C1 (centres undefined)
inactive: activation [1] -5.34% | Potency [2] | Potency [3]

CC1(C)S[C@@H]2[C@H](NC(=O)[C@H](N)c3ccc(O)cc3)C(=O)N2[C@H]1C(=O)O
inactive: activation [1] -5% | Potency [2] | Potency [3]
